Assay outcomes from PubChem.
CtBP-E1A inh: blocks the CtBP interaction with E1A; 340,000 compounds, 0.49% hits; AID 651724; AlphaScreen GST-E1A/His-CtBP binding, 1536-well; active compounds read low; activity change, % (test concentration not listed); in the data active = activity change below about -65%; inconclusive = mostly about -30% to -63%
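GST-E1A and His-tagged CtBP (125 nM each as 5X stock) were preincubated with pin-transferred compound for 2 h at 37 °C in the dark, then glutathione donor and nickel acceptor beads were added for 1 h before AlphaScreen reading.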
IL1B secr inh: inhibitors of inflammasome signaling (IL-1 beta secretion) | 360,000 compounds, 4.7% hits | THP-1 LPS/ATP IL-1B secretion, AlphaLISA, 16 h; active compounds read low | activity change, % at 57.5 µM; in the data active = activity change below about -50%; inconclusive = mostly about -30% to -49%
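THP-1 cells pretreated 1 hr with compounds (up to 57.5 uM final), then stimulated with LPS (250 ng/mL final) plus ATP (1.25 mM final); secreted IL-1B measured by AlphaLISA after 16 hr, decreased signal indicating inhibition.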
DT40 TDP1 CPT: DT40-hTDP1 cell growth loss with CPT; chicken DT40 Tdp1-/-;hTDP1 cells + 20 nM CPT, ATP luminescence, 48 h; Potency, µM (titrated, usually from 46.2 µM), usual class: inhibitors; 420,000 compounds, 12% hits; also: nearly all actives have a fitted effect of over 55% in size
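Cell growth measured by CellTiter-Glo luminescence after a minimum 48 h, 37 C compound exposure with 20 nM CPT in Tdp1-knockout DT40 cells stably expressing hTDP1, seeded 400/well; qHTS titration format.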
TDP1 cell noCPT: qHTS for Inhibitors of human tyrosyl-DNA phosphodiesterase 1 (TDP1): qHTS in cells in absence of CPT. 420,000 compounds, 15% hits. DT40 Tdp1-/- hTDP1 cells, no CPT, ATP luminescence, 48 h. AID 686978, 2013. Potency, µM (doses to about 46.2 µM), hits mostly inhibitors; also: nearly all actives have a fitted effect of over 55% in size
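Growth of hTDP1-complemented DT40 Tdp1-knockout cells is measured by ATP luminescence after at least 48 hr compound exposure at 37 °C, with DMSO substituting for the 20 nM CPT used in the parallel screen.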
Six1-Eya2 inh: inhibitors of human Six1/Eya2 interaction; 360,000 compounds, 0.56% hits; activity change, % (no concentration beside the values); Q15475+O00167; AID 651725; AlphaScreen GST-Six1/His-Eya2 binding, biochemical; active compounds read low; in the data active = activity change below about -65%; inconclusive = mostly about -30% to -63%
Target sequence (O00167 whole entry, looked up): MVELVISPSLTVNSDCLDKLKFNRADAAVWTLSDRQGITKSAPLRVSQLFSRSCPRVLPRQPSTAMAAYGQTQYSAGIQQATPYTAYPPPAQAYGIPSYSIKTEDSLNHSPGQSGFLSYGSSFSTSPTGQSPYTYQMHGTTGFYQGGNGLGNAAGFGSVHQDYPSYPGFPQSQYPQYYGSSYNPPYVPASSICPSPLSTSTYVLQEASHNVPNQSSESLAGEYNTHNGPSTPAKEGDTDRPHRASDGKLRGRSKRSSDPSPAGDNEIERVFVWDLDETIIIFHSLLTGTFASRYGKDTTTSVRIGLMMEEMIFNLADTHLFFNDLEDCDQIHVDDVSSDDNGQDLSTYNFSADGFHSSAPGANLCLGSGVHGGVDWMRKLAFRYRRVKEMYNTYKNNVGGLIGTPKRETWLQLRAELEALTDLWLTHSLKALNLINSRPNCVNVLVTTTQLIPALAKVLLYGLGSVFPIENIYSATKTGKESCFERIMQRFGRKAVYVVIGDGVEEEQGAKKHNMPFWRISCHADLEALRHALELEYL
Target sequence (Q15475 whole entry, looked up): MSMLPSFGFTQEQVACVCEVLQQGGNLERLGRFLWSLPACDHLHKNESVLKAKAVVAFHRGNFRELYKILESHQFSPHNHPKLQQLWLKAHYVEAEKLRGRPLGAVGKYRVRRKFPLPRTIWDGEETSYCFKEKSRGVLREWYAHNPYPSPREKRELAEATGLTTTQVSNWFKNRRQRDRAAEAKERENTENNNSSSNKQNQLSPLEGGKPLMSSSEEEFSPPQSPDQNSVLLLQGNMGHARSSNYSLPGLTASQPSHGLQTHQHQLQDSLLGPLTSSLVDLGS
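AlphaScreen with GST-Six1 and His-Eya2 (5X mix: 250 nM and 500 nM), glutathione donor and nickel acceptor beads; buffer 50 mM Tris pH 8.0, 300 mM NaCl, 1 mM TCEP; 1 h at 37 C in the dark.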
TDP1 inh: inhibitors of human tyrosyl-DNA phosphodiesterase TDP1. 350,000 compounds, 0.28% hits. recombinant TDP1, AlphaScreen DNA substrate cleavage. Potency, µM (doses to about 130 µM), usual class: inhibitors. AID 485290. Q9NUW8; also: nearly all actives have a fitted effect of over 40% in size
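Recombinant E. coli-expressed Tdp1 (1 nM) preincubated with compound 15 min at RT, then 5'-biotin/3'-phosphotyrosine-FITC DNA substrate (15 nM) added for 5 min. AlphaScreen beads (10 ug/ml) added, 10 min RT; tyrosine-FITC cleavage read as signal loss.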
A number is an active result; 0 = inactive; ? = inconclusive; - = not tested or not shown; [ ] = dose if it differs, or a comment. The list is not random: actives were taken first. Their share in the collection is about 18%. Unless noted, calls follow the shape of the dose curve; as a rule, active = well fitted curve in the direction sought with a large enough effect; inconclusive = small, poorly fitted or top-dose-only effect, or another doubt; inactive = no such curve, though single readings can be large; an effect the other way counts as inactive or inconclusive.

SMILES	CtBP-E1A inh	IL1B secr inh	DT40 TDP1 CPT	TDP1 cell noCPT	Six1-Eya2 inh	TDP1 inh
Cc1ccc(Nc2nnc(SCC3CCCCO3)s2)cc1 (configuration not stated)	0	0	0	?	0	0
COCC(=O)N(c1ccc(C(C)C)cc1)C1C=CS(=O)(=O)C1 (configuration not stated)	0	0	0	0	0	0
Cc1ccc(Cn2nnc(C(=O)Nc3cccc(C)c3C)c2N)cc1	0	0	?	21µM	0	0
Cc1ccc(Nc2cc(C)nc(NCc3ccccc3)n2)cc1	0	-229	2.6µM	2.6µM	0	0
COC(=O)[C@@]12C[C@@H](CC(=O)NCc3cccs3)C(=O)N(Cc3cccc4ccccc34)C1=CCC(C)(C)C2	0	0	?	?	0	-
CCc1cc2c(COC(=O)c3cc(S(=O)(=O)N4CCOCC4)ccc3F)cc(=O)oc2cc1O	0	-77	18µM	?	0	0
Cc1ccc(NC(=O)c2cc(-c3cc(Cl)ccc3O)n[nH]2)cc1C	-	0	0	0	0	-
COC(=O)c1cnn(-c2ccccc2)c1/C=N/NC(=S)Nc1ccccc1	0	0	?	21µM	0	0
O=C(Cc1ccccc1)NCC(=O)Nc1cc(Cl)ccc1Cl	0	0	?	?	0	0
FC(F)C(F)(F)Oc1cccc(Nc2nccn3c(-c4cc(C(F)(F)F)cc(C(F)(F)F)c4)cnc23)c1	0	0	?	?	0	-
Cc1ccc2c(c1)C1CC(C)(O2)N(c2cccc(C(=O)NC3CCN(Cc4ccccc4)CC3)c2)C(=O)N1 (configuration not stated)	0	-52.8	?	?	0	0
Cc1ccc(NC(=O)c2c(C(F)(F)F)nn(C)c2SCc2ccc(Cl)cc2)cc1C	0	0	26µM	23µM	0	0
COc1ccc(C2c3c(N)nc(CCc4ccccc4)nc3Oc3ccc4ccccc4c32)cc1OC (configuration not stated)	-	-	-	-	-	0
O=C(NC(=S)N1CCOCC1)c1ccc(F)cc1	0	0	0	0	0	0
O=C(NCc1ccc2c(c1)OCO2)c1ccc2c(c1)N(Cc1ccccc1F)C(=O)c1ccccc1S2=O (configuration not stated)	-	-	0	21µM	-	0
CCOC(=O)C1=C(C)C(c2ccc(OC)cc2)NC(=O)N1 (configuration not stated)	0	0	0	0	0	0
Cc1ccc2c(CN(C)Cc3cccc(F)c3)cc(=O)oc2c1	0	0	0	0	0	-
CCOC(=O)c1cc(-c2ccc3c(c2)OCCO3)n[nH]1	0	0	0	0	0	0
CCOC(=O)c1nc(Nc2ccc(N3CCOCC3)cc2)c2ccccc2n1	0	-84	?	?	0	-
COc1cccc(CC(=O)NC2CCCN(Cc3ccc(Cl)cc3)C2)c1 (configuration not stated)	0	0	?	?	0	0
O=C(CSC1=NCCS1)Nc1cccc2ccccc12	0	0	?	16.4µM	0	0
CCc1cc(=O)oc2cc(C)cc(OCC(=O)NCCN3CCOCC3)c12	0	0	0	0	0	0
CCc1nc(Nc2ccc(OC)cc2OC)c2oc3ccccc3c2n1	0	0	7.3µM	21µM	0	-
CCOC(=O)c1cc(C)n(CC2CCC(C(=O)Nc3cc(OC)cc(OC)c3)CC2)c1C (configuration not stated)	-	-	?	23.1µM	-	0
CN(Cc1cccnc1)C(=O)CNC(=O)COc1ccccc1	0	0	0	0	0	0
COc1cccc(/C=N/NC(=O)C(=O)Nc2ccccc2OC(F)(F)C(F)F)c1O	-73	0	3.3µM	3.3µM	-86	0
Clc1ccc(-c2nc(NCCCN3CCOCC3)c3ccccc3n2)cc1	0	-75	?	18µM	0	0
CCCc1cc(C(N)=S)ccn1	0	0	?	0	0	0
C[C@]12CC[C@@H]3c4ccc(O)cc4CC[C@H]3[C@@H]1CC[C@@H]2OP(=O)(O)O	-	-	0	0	-	-
